Screens as filed in PubChem BioAssay.
SARS PLP yeast: SARS-CoV PLP inhibition in yeast; S. cerevisiae expressing SARS-CoV PLpro, growth rescue; Potency, µM (doses to about 32.9 µM), usual class: activators; hit rate 0.19% among 330,000; AID 485353; calls by dose curve; note: nearly all actives have a fitted effect of over 55% in size
Pf growth 96h: inhibits malaria parasite growth, 96 h. P. falciparum luciferase reporter growth, 96 h. Potency, µM (series often up to 28.7 µM), actives largely listed as inhibitors. hit rate 6.9% among 320,000. AID 504834
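Readout is luminescence from an integrated firefly luciferase in P. falciparum. Red cells, 2% hematocrit and 0.05% parasitemia final, were cultured with compound through two parasite generations (96 hours) at 37 C, 5% CO2.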
Shiga toxin inh: blocks Shiga toxin action in Vero cells | Vero cells, Shiga toxin protein synthesis inhibition reporter | inhibition, % at 38.7 µM | hit rate 9.2% among 290,000; in the data active = inhibition mostly above about 28%, no sharp cut-off; inactive = mostly below about 43%
Pf growth 48h: inhibits P. falciparum growth in the first generation, 48 h; P. falciparum luciferase growth in erythrocytes, 48 h; hit rate 5.9% among 310,000; Potency, µM (highest dose often 28.7 µM), usual class: inhibitors
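Luminescence readout; reporter = integrated firefly luciferase in P. falciparum. RBC culture at 2% hematocrit, 0.1% parasitemia final, 37 C/5% CO2; decreased signal taken as growth inhibition.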
Cycloheximide cs: counter-screen for Shiga toxin inhibitors: cycloheximide protein synthesis inhibition; cell reporter, cycloheximide protein synthesis inhibition counterscreen; max response, %; AID 2314; hit rate 12% among 300,000; in the data active = max response mostly above about 13%, no sharp cut-off; inactive = mostly below about 14%; note: read at 38.3 µM for the half of the compounds with a filed dose
NS1 function inh: influenza NS1 inhibition; hit rate 0.4% among 270,000; AID 2326; Potency, µM (titrated, usually from 46.1 µM); calls by dose curve; note: actives are rising curves; nearly all actives have a fitted effect of over 50% in size
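S. cerevisiae expressing influenza A NS1, grown in glucose, washed, then diluted 1:100 into pH 6.0 -URA galactose medium with 23 nl compound. Growth recovery read as OD600; NS1-free strain serves as control.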
Of the large screens only hits and unclear results are named; the others gave an inactive call. The list is not random: actives were taken first. Their share in the collection is about 21%. Unless noted, calls come from the whole dose curve; as a rule, active = well fitted inhibition curve with a large enough effect; inconclusive = small, poorly fitted or top-dose-only effect, or another doubt; inactive = no such curve, though single readings can be large or run the other way.

CCCn1c(=O)[nH]c(=O)c2c(C(F)(F)F)cc(-c3ccc(C)cc3)nc21	Pf growth 96h 2.6µM (no result: NS1 function inh)
O=[N+]([O-])c1ccc(S(=O)(=O)Nc2nnc(C(F)(F)F)s2)cc1	Pf growth 96h 10µM
Cc1ccc(-c2nn(Cc3ccccc3)cc2C(=O)NCC2CCCO2)cc1 (configuration not stated)	Pf growth 48h inconclusive (no result: Shiga toxin inh, Cycloheximide cs, NS1 function inh)
NC(=O)C1CC(=O)N(c2ccc(OCc3ccc([N+](=O)[O-])cc3)cc2)C1 (configuration not stated)	Cycloheximide cs 26 (no result: Shiga toxin inh)
Cc1ccc(C)c(C(=O)CSc2nnnn2C(C)C)c1	Pf growth 96h inconclusive, Shiga toxin inh 54, Cycloheximide cs 62
COc1ccccc1N(C)S(=O)(=O)c1ccc(C(=O)N(C)Cc2ccc(Cl)s2)cc1	Pf growth 96h inconclusive, Pf growth 48h 12µM (no result: Shiga toxin inh, Cycloheximide cs, NS1 function inh)
O=C(NNc1c2ccccc2nc2ccccc12)c1ccccc1Cl	Pf growth 96h inconclusive, Pf growth 48h inconclusive
COc1ccc2c(c1OC)C(=O)O[C@@H]2[C@H]1c2c(cc3c(c2OC)OCO3)CCN1C	Pf growth 96h inconclusive, Pf growth 48h inconclusive
COc1cccc(CN2CCN(Cc3ccc(C)o3)CC2CCO)c1 (configuration not stated)	Pf growth 96h 13µM
O=C(Nc1ccccc1[N+](=O)[O-])C1COc2ccccc2O1 (configuration not stated)	Pf growth 96h 12µM, Shiga toxin inh 38, Cycloheximide cs 27
Cc1ccc(/C=N/NC(=O)Cc2cccs2)o1	none
CC(=O)N1CCOc2ccc(S(=O)(=O)N3CCCC(C)C3)cc21 (configuration not stated)	Pf growth 96h 11.7µM
CCOCCCNC(=O)c1ccc2c(c1)N=C(CC)c1cc(Br)ccc1S2	Pf growth 96h inconclusive, Pf growth 48h 4.1µM (no result: NS1 function inh)
O=C(/C=C/c1ccc(F)cc1)NCc1cccs1	Shiga toxin inh 94, Cycloheximide cs 26
O=C(Oc1ccccc1)N1CCN(C(=O)c2ccco2)CC1	none
COc1ccc(N2CCN(C(c3cccs3)c3nnnn3C3CCCC3)CC2)cc1 (configuration not stated)	Pf growth 48h inconclusive (no result: Pf growth 96h)
Cc1ccc(-c2csc3nc[nH]c(=S)c23)cc1C	SARS PLP yeast inconclusive, Pf growth 96h 10.4µM, Pf growth 48h inconclusive
C/C(=N\OC(=O)c1ccc(F)cc1)c1nccs1	Cycloheximide cs 46.7
CC(=O)Nc1ccc(-c2nc3c(C)cccc3[nH]2)cc1	Shiga toxin inh 110, Cycloheximide cs 45
O=C(CNC(=O)c1ccccc1Cl)c1ccccc1	Pf growth 96h inconclusive, Shiga toxin inh 65, Cycloheximide cs 50
CCN(CC)C(=O)C(=O)Nc1ccc(Oc2ccccc2)cc1	Shiga toxin inh 78, Cycloheximide cs 24
CCN(CC(=O)NC1CCS(=O)(=O)C1)S(=O)(=O)c1ccc(C)cc1C (configuration not stated)	none
Cc1[nH]c2ccccc2c1C(=O)C(=O)NCc1ccco1	Pf growth 96h 11.7µM
COc1ccc(/C=N/NC(=O)/C(=C/c2ccccc2)CCO)cc1	Pf growth 48h inconclusive, Cycloheximide cs 12
Cc1c(C(=O)O)cc(C(C)(C)C)n1CCSCCO	none
COc1ccc(C)cc1NC(=O)Nc1ccccc1	none (no result: Pf growth 48h)
Cc1ccc(OCC(=O)N/N=C/c2ccc([N+](=O)[O-])o2)cc1	Pf growth 96h inconclusive, Pf growth 48h 10.4µM
CCN1CCN(C(=S)NC(C)c2ccccc2)CC1 (configuration not stated)	Pf growth 96h 3.7µM, NS1 function inh inconclusive
C=CCn1c(SCC(=O)NC(=O)Cc2ccccc2)nnc1-c1ccccc1F	none (no result: Pf growth 96h, Shiga toxin inh, Pf growth 48h, Cycloheximide cs, NS1 function inh)
NCc1nnn(Cc2ccccc2)c1N	none (no result: SARS PLP yeast, Pf growth 96h, Shiga toxin inh, Pf growth 48h, Cycloheximide cs)
Cc1ccc(C)c(S(=O)(=O)N2CCN(C(=O)C3CCN(c4ncnc5sc(C)c(C)c45)CC3)CC2)c1	Pf growth 96h inconclusive, Pf growth 48h 5.22µM (no result: Shiga toxin inh, Cycloheximide cs, NS1 function inh)
Cc1cc(NC(=O)CCCn2nc(C)c([N+](=O)[O-])c2C)no1	Pf growth 96h 1.5µM (no result: NS1 function inh)
COc1ccc(S(=O)(=O)N(CC(=O)NCc2cccnc2)c2ccc(F)cc2)cc1OC	Pf growth 96h inconclusive
Fc1ccc(NC(=S)NCc2ccccn2)cc1	Shiga toxin inh 46, Cycloheximide cs 16
CCOc1ccc(C(=O)/C=C/Nc2ccc(S(=O)(=O)N=C(N)N)cc2)cc1	Shiga toxin inh 62.1, Cycloheximide cs 22.9
CCc1nnc(NC(=O)c2ccc(Cl)c(S(=O)(=O)N3CCc4ccccc43)c2)s1	Pf growth 96h inconclusive (no result: Pf growth 48h)
Cc1ccc(C(=O)NCC(=O)N2CCc3ccccc3C2)cc1C	none
CCOC(=O)c1cnc(SCC(=O)c2ccc3c(c2)OCCO3)nc1N	Shiga toxin inh 104, Cycloheximide cs 28
CC(C)(C)c1ccc(NC(=S)NCCc2ccccn2)cc1	Pf growth 96h inconclusive, Cycloheximide cs 17
CN1CCC(CNC(=O)Nc2ccccc2)(c2ccccc2)CC1	none
Cn1c(=O)n(C)c2cc(/C=N/NC(N)=S)ccc21	none (no result: NS1 function inh)
COC(=O)CC(c1ccccc1F)N1Cc2ccccc2C1=O (configuration not stated)	none
O=C(NC1CCCCC1)C(c1ccccc1)N1CCCC1 (configuration not stated)	none
CC(=O)Oc1cccc(/C=C2\Sc3ccccc3C2=O)c1	Shiga toxin inh 51, Cycloheximide cs 28
COc1ccc(Cn2c(CCC(=O)Nc3ccccc3)nc3cccnc32)cc1	Pf growth 96h inconclusive
CCOc1cc(N2CCOCC2)c(OCC)cc1NC(=O)c1c(-c2ccccc2)noc1C	Pf growth 96h inconclusive, Pf growth 48h inconclusive (no result: Shiga toxin inh, Cycloheximide cs, NS1 function inh)
CCOc1ccc(NC(=O)C2CC(=O)N(c3ccc4c(c3)OCCO4)C2)cc1OCC (configuration not stated)	Pf growth 48h inconclusive (no result: Shiga toxin inh, Cycloheximide cs, NS1 function inh)
CCOC(=O)N1CCC(c2nc3ccccc3[nH]2)CC1	Pf growth 96h 9.28µM (no result: Pf growth 48h)
O=C(OCC(=O)N1CCN(C(=O)c2ccco2)CC1)c1ccccc1C(=O)c1ccccc1	Pf growth 96h inconclusive
O=C(NC(=S)NCc1ccc(-c2nc3ccccc3s2)cc1)c1ccco1	Pf growth 96h 15µM, Shiga toxin inh 64, Cycloheximide cs 30
COC(=O)[C@@]12CCCCN1[C@H](c1ccc(-c3ccc4c(c3)OCO4)c(OC)c1)[C@@H]1C(=O)N(C)C(=O)[C@@H]12	Pf growth 96h 13.1µM, Pf growth 48h 5.22µM (no result: Shiga toxin inh, Cycloheximide cs, NS1 function inh)
Cc1ccc(C(=O)CSc2nn3c(=O)c(C(C)(C)C)nnc3s2)cc1	Pf growth 96h inconclusive
CC(C)Cc1ccc(S(=O)(=O)NCC2CCCO2)cc1 (configuration not stated)	none
O=C1CN(C(=O)COc2ccc(F)cc2Br)c2ccccc2N1	Pf growth 96h inconclusive, Shiga toxin inh 36, Pf growth 48h inconclusive
COc1cccc(Nc2nc3ccc(OC)cc3s2)c1	Shiga toxin inh 88.9, Cycloheximide cs 56.8 (no result: NS1 function inh)
O=c1[nH]c2ccccc2cc1-c1nnn(-c2ccc(F)cc2)n1	Shiga toxin inh 48.9, Cycloheximide cs 23.2
COc1ccc(NC(=O)Cn2c(=O)n(-c3ccc(OC)cc3OC)c(=O)c3c(C)c(C)sc32)cc1	Pf growth 96h 11.7µM, Pf growth 48h inconclusive
O=C1CCCN1CC1CCN(Cc2nc(CC3CC3)no2)CC1	Pf growth 96h inconclusive, Shiga toxin inh 47.5, Pf growth 48h inconclusive
C=Cc1ccc(Cn2c(=O)n(C)c(=O)c3sccc32)cc1	Pf growth 96h inconclusive
COc1ccc(Cn2c(-c3ccc(OC)cc3)nc3ccccc32)cc1	Pf growth 48h inconclusive
O=C(NCC1CCN(C(=O)c2cccc([N+](=O)[O-])c2)CC1)c1cccc([N+](=O)[O-])c1	none
